Molecules are shown by their SMILES. Among all 2,000 compounds or so, about 250 (12%) were called active. The sample as a whole holds a higher share of actives than the screen did. A number with no mark means an inactive call. No stated cut-off is given here; in the data, active means hERG blockade below about -20% or above about 20%; inactive means in between.

Voltage-gated inwardly rectifying potassium channel KCNH2 (Homo sapiens), sequence (Q12809 whole entry, looked up): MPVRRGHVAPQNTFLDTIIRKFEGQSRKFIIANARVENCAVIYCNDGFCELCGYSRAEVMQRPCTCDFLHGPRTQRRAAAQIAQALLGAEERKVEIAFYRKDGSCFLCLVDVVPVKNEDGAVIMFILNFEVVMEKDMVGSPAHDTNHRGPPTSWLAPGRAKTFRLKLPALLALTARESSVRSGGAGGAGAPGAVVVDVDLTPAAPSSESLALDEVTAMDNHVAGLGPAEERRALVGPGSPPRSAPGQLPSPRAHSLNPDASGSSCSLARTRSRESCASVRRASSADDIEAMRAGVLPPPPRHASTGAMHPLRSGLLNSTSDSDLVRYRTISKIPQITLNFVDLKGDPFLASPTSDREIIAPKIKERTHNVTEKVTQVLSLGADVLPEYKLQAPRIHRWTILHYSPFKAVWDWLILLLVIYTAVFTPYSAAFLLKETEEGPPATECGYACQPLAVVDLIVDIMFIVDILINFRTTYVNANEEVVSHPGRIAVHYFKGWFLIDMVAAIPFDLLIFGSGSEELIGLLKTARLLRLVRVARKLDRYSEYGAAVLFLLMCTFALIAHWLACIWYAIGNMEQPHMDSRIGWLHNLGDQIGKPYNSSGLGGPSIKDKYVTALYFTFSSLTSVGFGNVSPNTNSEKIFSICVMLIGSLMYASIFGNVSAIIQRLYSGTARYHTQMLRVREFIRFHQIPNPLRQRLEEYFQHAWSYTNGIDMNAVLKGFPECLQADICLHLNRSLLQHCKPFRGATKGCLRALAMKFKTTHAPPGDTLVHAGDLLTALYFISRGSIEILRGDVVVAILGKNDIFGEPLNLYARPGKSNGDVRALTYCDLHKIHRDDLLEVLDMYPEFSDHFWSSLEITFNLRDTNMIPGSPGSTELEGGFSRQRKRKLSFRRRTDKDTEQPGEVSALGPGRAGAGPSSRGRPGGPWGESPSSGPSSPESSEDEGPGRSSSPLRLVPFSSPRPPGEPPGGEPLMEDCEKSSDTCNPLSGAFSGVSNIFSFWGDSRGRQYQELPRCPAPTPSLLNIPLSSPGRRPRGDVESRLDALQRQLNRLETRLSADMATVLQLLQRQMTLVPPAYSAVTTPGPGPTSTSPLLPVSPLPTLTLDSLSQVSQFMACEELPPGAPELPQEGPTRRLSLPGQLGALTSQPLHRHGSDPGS

The assay concerns the target Voltage-gated inwardly rectifying potassium channel KCNH2 (Homo sapiens) (UniProt Q12809). The experiment in a line: KCNH2 potassium channel function modulators, cell-based (AID 376).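 Further: 0% = buffer alone and 100% = reference blocker.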 The conditions noted are these: hERG-expressing cells, channel activity single-concentration screen; concentration not given here. (hERG is a cardiac potassium channel; its block is linked to QT prolongation.)
With `COc1cc2ccccc2c2cc([N+](=O)[O-])oc12`, the hERG blockade is 15.9%.

For the molecule `O=P(O)(OP(=O)(O)c1ccccc1)c1ccccc1` (tested in a mixture with another compound), the hERG blockade is -3.18%.

On to `O=C(CC(c1ccccc1)c1c(O)c2ccccc2oc1=O)c1ccccc1` (centres undefined), for which the hERG blockade was 22.2% (active).

In the case of `O=C(O)C(O)(c1ccc(-c2ccccc2)cc1)c1ccc(-c2ccccc2)cc1`, the hERG blockade is 33.6% (active).

With `CCNC(C)(C)C(SS)c1ccc(Br)cc1` (centres undefined), the hERG blockade was -7.7%.

On to `Nc1cc[c]([Hg])cc1.Nc1nc2c(ncn2C2OC(CO)C(O)C2O)c(=[SH+])[nH]1` (centres undefined), for which the hERG blockade was 2%.

As to `C=C(C)c1ccccc1` (tested in a mixture with another compound), the hERG blockade is 1.7%.

Regarding `CCc1ccc(CCN2CCCCC2)nc1`, the hERG blockade was -0.853%.

Consider `NC(Cc1cc(Br)c(O)c(Br)c1)C(=O)O` (centres undefined), for which the hERG blockade is 9.07%.

Turning to `CC12CCC(CN(CCC[N+](C)(C)C)C1)C2(C)C` (centres undefined), the hERG blockade is 4.55%.

With `CC12CCC(O)CC1CCC1C2CCC2(C)C(C(=O)CC(O)C(F)(F)F)CCC12` (centres undefined), the hERG blockade is -1.73%.

`N#CCCCC[N+]12CN3CN(CN(C3)C1)C2`: the hERG blockade is 6.19%.

`CSc1ccc2c(c1)c(CCN)c(C)n2Cc1ccccc1Cl`: the hERG blockade was 102% (active).

As for `O=[As](O)(O)c1ccc2nc3cc([As](=O)(O)O)ccc3nc2c1`, the hERG blockade was 6.6%.

In the case of `O=C(Nc1cc[c]([Sb](=[O])([OH])[OH])cc1)c1ccccc1`, the hERG blockade was 5.03%.

With `Oc1cccc2cccnc12`, the hERG blockade is -22.9% (active).

With `O=C(O)C(Cc1cnc[nH]1)N1C(=O)c2ccccc2C1=O` (centres undefined), the hERG blockade was 14.2%.

For the molecule `c1cncc(CNCCN2CCNCC2)c1`, the hERG blockade was -8.8%.

As for `COC([CH2][Hg][n]1cnc2c1c(=O)n(C)c(=O)n2C)CN1C(=O)c2ccccc2S1(=O)=O` (centres undefined), the hERG blockade is -10.9%.

For the molecule `Oc1ccc(C(O)C2CCCCN2)cc1O` (centres undefined), the hERG blockade is 1.5%.

As to `Cc1ccc(O)cc1` (tested in a mixture with another compound), the hERG blockade was -3.08%.

Turning to `NC(Cc1c[nH]c2cc([N+](=O)[O-])ccc12)C(=O)O` (centres undefined), the hERG blockade was -0.372%.

Consider `CS(=N)(=O)CCC(N)P(=O)(O)O` (centres undefined), for which the hERG blockade was -8.23%.

Regarding `Nc1ccc(S(=O)(=O)c2ccc(NCN3C(=O)NC(=O)C(=O)C3=O)cc2)cc1`, the hERG blockade is 20%.

For the molecule `O=C(O)CSCC(=O)O`, the hERG blockade is -1.83%.

As to `CS(=O)(=O)OC1CN2CCC1CC2` (centres undefined), the hERG blockade is -24.5% (active).

For the molecule `NCCc1c[nH]c2ccc(OC(=O)C(=O)O)cc12`, the hERG blockade was -28.9% (active).

As for `CC1CCC2N(C1)CC1C3(O)CC45OC6(O)C(O)CCC4(C)C6CCC5C3(O)CC(O)C1(O)C2(C)O` (centres undefined), the hERG blockade was 12.9%.

As to `O=C(O)CC1OCC=C2CN3CCC45C6=CC(=O)C(=O)C([N+](=O)[O-])=C6NC4C1C2CC35` (centres undefined), the hERG blockade was 13.9%.

For `Cn1c(=O)c2[nH]cnc2n(C)c1=O.[CH2-]C(Cc1cccc2cc(C(=O)O)c(=O)oc12)OC.[Hg+2].[OH-]` (centres undefined), the hERG blockade is -6.48%.

With `O=C(O)c1cccc([As]=[As]c2cccc(C(=O)O)c2)c1` (centres undefined), the hERG blockade was -10.8%.

For `O=c1[nH]c2ccccc2n1CCCN1CCC(n2c(=O)[nH]c3cc(Cl)ccc32)CC1`, the hERG blockade is 67.7% (active).

Regarding `O=C(O)CNCP(=O)(O)O`, the hERG blockade is -1.2%.

For `Cc1ccc(S(=O)ON2CCC(C(=O)O)(c3ccccc3)CC2)cc1` (centres undefined), the hERG blockade was 4.76%.

`O=C(O)C1[O][Sb][O]C(C(=O)O)C1O` (centres undefined): the hERG blockade is -9.98%.

For `[N-]=[N+]=CC(=O)CCC(N)C(=O)O` (centres undefined), the hERG blockade is 2.68%.

Turning to `CC(c1ccccc1)N1CCN(C(C)c2ccccc2)CC1` (centres undefined), the hERG blockade was 2.64%.

Regarding `NCCCN1CCN(c2ccccc2)CC1`, the hERG blockade is -0.441%.

With `O=P(O)(O)c1ccccc1` (tested in a mixture with another compound), the hERG blockade is -2.7%.

With `CCC1C2Cc3ccc(O)cc3C1(CC)CCN2C` (centres undefined), the hERG blockade is 1.71%.

Take `CC(CN(C)C)C(C#N)(c1ccccc1)c1ccccc1` (centres undefined): the hERG blockade was 3.3%.

As for `CCC(O)(C(=O)O)c1cc2n(c(=O)c1CO)Cc1cc3ccccc3nc1-2` (centres undefined), the hERG blockade is -3.09%.

With `NC1(P(=O)(O)O)CCCCC1`, the hERG blockade is -4.89%.

Regarding `CC(C)=CC1C(C(=O)OCc2cc3c(cc2Cl)OCO3)C1(C)C` (centres undefined), the hERG blockade was 1.35%.

With `O=C(O)CNC(=O)c1ccc([As](=O)(O)O)cc1`, the hERG blockade is -21.5% (active).

For the molecule `CC1CCC2(O)C3(C)CC4(O)OC2(C1O)C1(O)C3(O)C(OC(=O)c2ccc[nH]2)C(O)(C(C)C)C41C` (centres undefined), the hERG blockade was 2.45%.

With `NCCc1ccc(S(=O)(=O)O)cc1[N+](=O)[O-]`, the hERG blockade is 2.55%.

Regarding `O=C(O)Cc1ccc([N+](=O)[O-])cc1[N+](=O)[O-]`, the hERG blockade was -15.6%.

For the molecule `Nc1nc(N)c(N=Nc2ccc([As](=O)(O)O)cc2)c(=O)[nH]1`, the hERG blockade is 13.9%.

(Values after PubChem BioAssay AID376 (PDSP, 2006).)
